About 83,000 compounds went through this panel and 20% of them were active in at least one assay; those are over-represented in the sample as a whole.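 The endpoint reported here, percent growth, reads 100 for growth as untreated, 0 for no net growth and -100 for all cells dead.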 Values without a mark were called inactive. Active and inactive are the calls of the source. Rule for the calls: active = growth percent below 10; inactive = the rest.

For the assay, the system named is MCF7 breast. Put plainly: NCI-60 one-dose screen, 48 h (100 = growth as untreated, 0 = no growth, -100 = all killed). The following applies: 10 µM unless noted.
Take `C=C(C)[C@@H]1CC[C@]2(C=O)CC[C@]3(C)[C@H](CC[C@@H]4[C@@]5(C)CCCNC(C)(C)[C@@H]5CC[C@]43C)[C@@H]12`: the growth is 30%.

On to `COc1cc(OC)cc(C2C3=C(COC3=O)Nc3cc(OC)ccc32)c1` (centres undefined), for which the growth was 15.7%.

Consider `CN1CCN(C(=O)[C@]2(C)CC[C@]3(C)CC[C@]4(C)C(=CC(=O)[C@@H]5[C@@]6(C)CCC(=O)NC(C)(C)[C@@H]6CC[C@]54C)[C@@H]3C2)CC1`, for which the growth was 91.8%.

Regarding `COc1cc(C2CC(c3cccc(Nc4ccncc4)c3)=NN2c2cc(Cl)cc(Cl)c2)cc(OC)c1OC` (centres undefined), the growth was -50.7% (active).

For the compound `COc1ccc(-c2ncc(-c3ccccc3)[nH]2)cc1OC`, the growth is 83.6%.

For `CC(C)(C)OC(=O)N1C/C(=C\c2ccoc2)C(=O)/C(=C/c2ccoc2)C1`, the growth is 20.5%.

Regarding `Cc1ccc2nc3c(cc2c1)CSc1nnc(-c2ccc[nH]c2=S)n1N3`, the growth was 94.4%.

Turning to `COc1ccc(Nn2c(SCC(=O)Nc3nc(-c4ccc(Cl)cc4)cs3)nc(C)c2C)cc1`, the growth was 20.8%.

Regarding `C=C(C)[C@@H]1CC[C@]2(C(=O)NCCCN(CCC#N)CCC#N)CC[C@]3(C)[C@H](CC[C@@H]4[C@@]5(C)CCC(=O)C(C)(C)[C@@H]5CC[C@]43C)[C@@H]12`, the growth was 92.8%.

For the compound `Cc1ccc(C2CC(c3cccc(Nc4ccncc4)c3)=NN2c2ccc(Cl)cc2)cc1` (centres undefined), the growth was -73.4% (active).

As to `COc1cc(NCCCN(CC(C)C)C2CCCC2)c2ncccc2c1`, the growth is 0.473% (active).

Turning to `COc1ccc(Cn2nc3c(c2-c2cc(OC)c(OC)c(OC)c2)-c2oncc2CC3)cc1`, the growth was 69.9%.

Take `O=S(=O)(c1ccc(N/N=C\c2ccccc2)cc1)c1ccc(N/N=C/c2ccccc2)cc1`: the growth is 62.9%.

Consider `CC1(C)[C@H](O)CC[C@]2(C)[C@@H]1CC[C@@]13C[C@@H](CC[C@H]12)[C@@](O)(CO)C3`, for which the growth is 99.3%.

Consider `COc1ccccc1OCC(=O)N1CCCCCC1`, for which the growth is 92.8%.

On to `Cc1c2c(cc[n+]1Cc1ccccc1)c1ccc(OCc3ccccc3)cc1n2Cc1ccccc1`, for which the growth is -23.1% (active).

As to `CCn1cc(C2NC(=O)c3ccccc3N2)c2cccc(C)c21` (centres undefined), the growth was 16.9%.

As for `O=C(Cc1ccc(/C=C/C(=O)c2ncc[nH]2)cc1)Nc1ccc(C(F)(F)F)cc1`, the growth was 10.3%.

For `COc1cccc(C(Cc2ccccc2)Nc2ccccc2)c1OC` (centres undefined), the growth was 102%.

Regarding `CCCCCCC/C=C/[C@H]1O[C@]2(O)C(=O)C=C3C[C@@H](O[C@@H]4O[C@H](CO)[C@@H](O)C(O)[C@@H]4O)C[C@@H]3[C@H]2C=C1C` (some centres undefined), the growth was 8.66% (active).

In the case of `CCOC(=O)N1CCc2c(sc3nc4nc[nH]n4c(=O)c23)C1`, the growth is 93.5%.

For `Cc1nccc2c3ccc(OCc4cn(-c5ccc(Cl)cc5)nn4)cc3n(CCCc3ccccc3)c12`, the growth is 20.2%.

As for `O=C1Nc2c(ccc(Cl)c2Cl)/C1=C/c1ccc(O)cc1`, the growth was 54.1%.

Regarding `C[C@@H]1CN(Cc2ccc(/C=C/c3n[nH]c4ccc5nc(-c6cn[nH]c6C(F)(F)F)c6c(c5c34)CCCC6)cc2)C[C@H](C)O1`, the growth is 12.4%.

As to `COc1ccc(C(=O)c2cc3c(N)c(C(=O)Nc4cccc(OC)c4)sc3nc2C)cc1`, the growth is 23.4%.

Regarding `COc1ccc(/C(=C\c2ccccc2)C(=O)O)cc1OC`, the growth is 93.7%.

Consider `C[C@]12CCc3nc(Nc4cccc(O)c4)sc3C1=CC[C@@H]1[C@@H]2CC[C@]2(C)/C(=N\NC(N)=S)CC[C@@H]12`, for which the growth was -39.3% (active).

As to `COc1ccc(-c2c(-c3ccccc3)noc2N)cc1OC`, the growth was 91.2%.

Regarding `COc1cc(-c2nc3occn3c2-c2ccnc(NCCNS(=O)(=O)c3ccc(Cl)cc3)n2)ccc1F`, the growth is 65.5%.

For `COc1cc(CCNc2nc3cc(N)cc(N)c3nc2-c2ccccc2)cc(OC)c1`, the growth is -79.9% (active).

`CCC(=O)c1ccc(O)c(OC)c1`: the growth is 108%.

Consider `N#Cc1ccc(-c2ccc3c(c2)NC(=O)/C3=C\c2ccc[nH]2)cc1`, for which the growth is 15.3%.

In the case of `C=C(C)[C@@H]1CC[C@]2(CO)CC[C@]3(C)[C@H](CC[C@@H]4[C@@]5(C)CCCNC(C)(C)[C@@H]5CC[C@]43C)[C@@H]12`, the growth is -12.6% (active).

On to `CC(=O)c1c(C)[nH]c(-c2nc3ccc(N4CCN(C)CC4)cc3[nH]2)c1-c1ccccc1`, for which the growth is 7.32% (active).

For the origin of these results see PubChem BioAssay (NCI).
